# According to the OligoGym collection:
# Target: RWDD2B
# Assay: pooled miR-30 sensor sort-seq; sequence = guide strand
# Settings: shRNA
# Further: reference of the scale not given here.
row,Sequence,sensor-assay potency score (higher = more potent)
1,TAACACTGAACACTTTTTCTTC,-0.298
2,TCTTCTTTTCAATACAATCTTT,-0.675
3,TTCCACACAAACAACACCAGGT,0.95
4,TTGGACATGTGTAAGTTTCTTG,0.645
5,TCAACTGACTGGACTGTGCTTC,0.407
6,TTCAGTATACAAACATCTCCAT,0.0635
7,TCAGTATACAAACATCTCCATG,-1.45
8,TAGAATATTCTTTCTTTTGCAT,0.0563
9,TTGATAGTAAAGTAGACTTTTG,-1.18
10,TTTCAGTTCTGCTACAGCCAGC,-0.902
11,TCCATTAACACTGAACACTTTT,-0.901
12,TTTTTCGTCAGATACATCCAGG,-0.29

# Target: RXFP4
# Assay: as above
# Settings: shRNA
row,Sequence,sensor-assay potency score (higher = more potent)
1,TTGCTTGCGACCCACCGCCTGC,-0.81
2,AACTTCACCAGGACACCCCAGA,-1.12
3,TAGGAATTTGACAGGCATCGGA,0.2
4,AGGAATTTGACAGGCATCGGAG,-1.05
5,TAGACGTTGAGGACAGTGGCCG,0.159
6,TAGAAGGGCGGCTCTCCCGGGG,-0.734
7,TAGCGAGCAACGCTCAGCGCTG,-1.3
8,TCTTGCAGAGGGCACCTCCGAA,-1.29
9,TACAGCACAGGGTTGAGGCAGC,-0.483
10,TAGCTGGTGGTGATGACGCCCA,-0.885
11,TTGAAGACGAAGGTGTCTGAAG,-0.402
12,TCAGGAGACAGTACAGCACAGG,-0.981

# Target: RYK
# Assay: as above
# Settings: shRNA
row,Sequence,sensor-assay potency score (higher = more potent)
1,TATTCGGTAACCATCTTTCAGG,-0.693
2,TTGTATTATCTCCTTTTCCAGA,-1.16
3,TTTTTGTAGCACATTTTCCTTC,-0.15
4,TTTAGAGTTATCCTCTCTCTGG,-0.8
5,TTACTGCACAACAAACCCCTAC,-0.546
6,TATTGCTATATCCTTCACCTTG,-0.912
7,TTGTCTGTGATCTTAACTTGAA,-0.554
8,TTTCATACTATGAAGGTGCAAA,-0.131
9,TAACTGTTTTGACAAATGCTTG,-1.47
10,TTGAAGACAAACCATTTCCCAG,-0.946
11,TTGTAGCACATTTTCCTTCGTT,0.000719
12,TTTTCATCTATTAAAATCCCAT,-0.695
